Experimental data taken from PubChem BioAssay AID1159580 (chemical genetic matrix, 2015).
About 2,000 (36%) of roughly 5,500 compounds were called active. Not shown: some 18% with an inconclusive outcome. Rule as the data show it: active = normalized growth mostly below about 0.91 (no sharp cut-off); inconclusive = no clear call, values can overlap the other calls; inactive = mostly above about 0.92. The list shows a part of the results.

Assay: chemical genetic growth profiling, strain panel (AID 1159580);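 also: tested at 20 µM; growth read once vehicle control cultures reached saturation at 30 °C; 1 = growth at the plate median or of vehicle wells; lower values mean less growth of the strain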
Details: S. cerevisiae deletion strains, growth OD

Measured: normalized growth

CN1CC(O)C(O)C(O)C1CO (stereo not drawn)
inactive: locus YAL040C, strain CLN3, active compounds read low 1 | locus YCL061C, strain MRC1 (second series), active compounds read low 1 | locus YDR363W, strain ESC2, active compounds read low 0.997 | locus YER002W, strain NOP16, active compounds read low 1.01 | locus YGR078C, strain PAC10, active compounds read low 1.01 | locus YMR307W, strain GAS1, active compounds read low 0.998 | locus YNL128W, strain TEP1, active compounds read low 0.975 | locus YNL153C, strain GIM3, active compounds read low 1.01 | locus YNL175C, strain NOP13, active compounds read low 0.992 | locus YNL197C, strain WHI3, active compounds read low 1 | locus YNL224C, strain SQS1, active compounds read low 0.992 | locus YOR083W, strain WHI5 (second series), active compounds read low 1 | locus YPL241C, strain CIN2, active compounds read low 1.01
